From PubChem BioAssay come the findings set out here.

A short description of assay [1]: viability loss in pontine glioma line – cell-based, SU-DIPG-XXV, MIPE5.0, CellTiter-Glo, qHTS, dose response (AID 1347065; cut-off not given, nearly all actives have AC50 up to about 26 µM;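 also: cells exposed to compound for 48 hours before ATP readout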). To be noted: CellTiter-Glo ATP luminescence.
Assay [2] is described as follows: JHH-DIPG-1 glioma cell viability, MIPE5.0 library, CellTiter-Glo luminescence, qHTS (AID 1347067; cut-off not given, nearly all actives have AC50 up to about 26 µM;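 also: cells exposed to compound for 48 hours before readout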). To be noted: JHH-DIPG-1 glioma viability, CellTiter-Glo ATP luminescence. (In general: Cellular ATP, detected with luciferase, serves as a proxy for viable cell number.)
Assay [3] can be described thus: P. berghei load reduction in hepatocytes – cell-based, HepG2, luciferase luminescence, HepG2 viability, primary screen (AID 624349; in the data active = parasite load remaining mostly below about 12%, no sharp cut-off; inactive = mostly above about 10%;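 also: 100% = mean of DMSO negative control wells on the same plate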). To be noted: P. berghei liver stage in HepG2, luciferase luminescence, concentration not given here; parasite load remaining: stronger effect = lower value; viability: measured here: HepG2 viability without parasites.
Assay [4] is described as follows: viability loss in pontine glioma line – cell-based, SU-DIPG-XIII, MIPE5.0, CellTiter-Glo, qHTS, dose response (AID 1347064; cut-off not given, nearly all actives have AC50 up to about 23 µM;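 as to AC50: cells exposed to compound for 48 hours before the viability read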). To be noted: CellTiter-Glo ATP luminescence.
Assay [5] in a line: growth inhibition of DIPG cells – cell-based, MIPE5.0 library, qHTS (AID 1347068; cut-off not given, nearly all actives have IC50 up to about 30 µM). The following applies: SU-DIPG-XXV viability.
Assay [6] is described as follows: liver-stage malaria parasite load reduction – cell-based, known kinase inhibitor set, luminescence, hepatoma host viability (AID 624392; call rule not given here;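 also: infected cells incubated roughly two days before readout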). To be noted: Plasmodium liver stage in hepatoma cells, luciferase luminescence, concentration not given here; liver cell % of control: measured here: host liver cell viability; parasite % of control: stronger effect = lower value.
The nature of assay [7]: growth inhibition of DIPG cells – cell-based, MIPE4.0 library, CellTiter-Glo luminescence, qHTS (AID 1347066; cut-off not given, nearly all actives have AC50 up to about 30 µM;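 also: cells exposed to compound for 48 hours before readout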). To be noted: SU-DIPG-VI viability, CellTiter-Glo ATP luminescence.
The nature of assay [8]: viability loss with induced miR-34 in A549 – imaging, A549 dox-inducible miR-34, nuclei and caspase counts, primary screen (AID 1347080;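 active = compounds whose cell count with miR-34 switched on is under 0.7 times the count with it off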). To be noted: A549 miR-34 inducible, Hoechst nuclei count, 48 h.
Assay [9] can be described thus: compounds altering HSF1 focus formation in cells – imaging, Selleck Cancer Library (AID 1347162; in the data active = plate-normalised HSF1 focus index below about 0.46). To be noted: human cells, HSF1 nuclear foci imaging, at 10 µM; SSMD: measured here: HSF1 foci SSMD mean; cell count: measured here: cell number; plate-normalised HSF1 focus index: stronger effect = lower value.
The nature of assay [10]: MELAS cybrid and Rieske KO viability enhancers – cell-based, MELAS cybrids, Rieske KO mouse fibroblasts, CellTiter-Glo, primary screen (AID 1508586;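 active = mean z-score across replicates of 1.96 or higher in either the MELAS or the Rieske mutant cell line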;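 also: z relative to plate mean and SD of compound and empty wells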). The following applies: low glucose.
Assay [11] can be described thus: drug combination growth inhibition, ovarian cancer – cell-based, oncology-focused library, rucaparib conditional, profiling panel (AID 1508598). The following applies: patient-derived ovarian cancer cells, CellTiter-Glo viability, 144 h, stronger effect = lower value.

Several values for one entry are separate records, joined by “and”; a condition that tells them apart may be missing. Identical values can stand only once. Records with an inconclusive call do not appear. Activity calls are given as the source filed them.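 The calls were made as follows, unless noted: active = normalized viability below 100% at a tested concentration; inactive = the rest.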

One may read the AC50 as the concentration giving half of the maximal activity seen. Consider `CNc1nc(Nc2cnn([C@H]3CCN(C4COC4)C[C@@H]3F)c2Cl)ncc1C(F)(F)F`, for which the AC50 in assay [1] was 20.9 µM (active).
`COC(=O)/C=C/C(=O)N(O)CCCCNCc1ccc(COC(=O)Nc2cccc3ccccc23)cc1`: the AC50 in assay [1] is 20.9 µM (active); in assay [2], 18.6 µM (active).
What is called viability is a read-out of living cells in per cent, often relative to untreated cells. For `COc1ccc2nc3n[nH]c(C)c3c(NCCOCCO)c2c1`, in [3], the parasite load remaining is 46.1% (inactive) and the viability turned out to be 90.1%. The molecule was classed as inactive in assay [4]. Further, the call in [2] was inactive.
Turning to `Nc1nc(OC(c2ccc(-c3cccc(F)c3)cc2)C(F)(F)F)cc(-c2ccc(C[C@@H](N)C(=O)O)cc2)n1` (some centres undefined), the concentration at half-maximal activity (AC50) in assay [1] was 23.5 µM (active).
Still for that read-out and setting: next, `Cc1ccc(C(=O)Nc2ccc(Oc3cc4cnn(C)c4cc3-c3cn[nH]c3)c(F)c2)c(=O)n1-c1ccc(F)cc1`: 4.68 µM (active).
In the case of `C[C@@H](Nc1ncnc2[nH]c(-c3ccc(O)cc3)cc12)c1ccccc1`, the molecule was called inactive in assay [4] and in assay [5].
With `CN(C)CCOc1cc(-c2cn[nH]c2)ccc1NC(=O)C1COc2ccccc2O1` (centres undefined), in [6], the liver cell % of control was 74.6% and 79.4% and 100%; the parasite % of control is 63.3% (inactive) and 69.1% (inactive) and 49.5% (inactive). The AC50 in [1] is 7.42 µM (active). In assay [7], the molecule was classed as inactive.
For the molecule `CCNC1(C(N)=O)CCN(c2ncnc3c2nc(-c2ccccc2Cl)n3-c2ccc(Cl)cc2)CC1`, the AC50 in [1] was 11.8 µM (active).
With `Nc1ccn([C@@H]2C(F)=C(CO)[C@@H](O)[C@H]2O)c(=O)n1`, the call in assay [4], in [2] and in assay [5] was inactive.
Consider `C[C@@H](Nc1cc(F)cc(F)c1)c1cc(C(=O)N(C)C)cc2c(=O)cc(N3CCOCC3)oc12`, for which the AC50 in [1] was 9.34 µM (active).
In the case of `Cc1nn(Cc2ccccc2Cl)c(C)c1CN(C)CC(O)COc1ccc(Cl)cc1` (centres undefined), the AC50 in assay [1] was 20.9 µM (active); in assay [2] it was 23.5 µM (active).
On to `CCc1cc(Nc2nccc(-c3c(-c4ccc(OC)c(C(=O)Nc5c(F)cccc5F)c4)nc4ccccn34)n2)c(OC)cc1N1CCC(N2CCN(S(C)(=O)=O)CC2)CC1`, for which the AC50 in assay [4] is 5.25 µM (active). Further, the outcome in assay [5] was inactive. Further, the fold change in assay [8] (stronger effect = lower value, cell number ratio, induced over uninduced) was 0.946 (inactive); in assay [8] (measured here: relative caspase fold change +Dox/-Dox) it was 1.23. For the same molecule, the cell count came to 6190 in [8] (measured here: total cells with miR-34 induction, stronger effect = lower value); 6540 in assay [8] (measured here: total cells without miR-34 induction); 6760 in assay [9]. The molecule also yielded an SSMD in assay [9] of 2.41. In addition, the plate-normalised HSF1 focus index in [9] is 1.12 (inactive). In addition, the z-score in assay [10] (MELAS cybrid survival, CellTiter-Glo 48 h, stronger effect = higher value) was 0.319 (inactive); in assay [10] (Rieske KO mouse fibroblast survival, CellTiter-Glo 72 h), 0.793. Also, the viability in [11] (at 0.000305 µM, OCI-C5x cells, with rucaparib 10 µM, 100% = cells with rucaparib alone) is 118% (inactive); in [11] (at 0.000305 µM, OCI-C5x cells, without rucaparib) it was 127% (inactive); in [11] (at 0.000305 µM, OCI-P5x cells, with rucaparib 20 µM, 100% = cells with rucaparib alone), 97.3% (active); in assay [11] (at 0.000305 µM, OCI-P5x cells, without rucaparib), 105% (inactive); in [11] (at 0.00122 µM, OCI-C5x cells, with rucaparib 10 µM, 100% = cells with rucaparib alone), 112% (inactive); in assay [11] (at 0.00122 µM, OCI-C5x cells, without rucaparib), 120% (inactive). The viability in assay [11] (at 0.00122 µM, OCI-P5x cells, with rucaparib 20 µM, 100% = cells with rucaparib alone) is 99.8% (active); in [11] (at 0.00122 µM, OCI-P5x cells, without rucaparib), 104% (inactive); in assay [11] (at 0.00488 µM, OCI-C5x cells, with rucaparib 10 µM, 100% = cells with rucaparib alone), 116% (inactive); in assay [11] (at 0.00488 µM, OCI-C5x cells, without rucaparib) it was 121% (inactive); in [11] (at 0.00488 µM, OCI-P5x cells, with rucaparib 20 µM, 100% = cells with rucaparib alone), 98.3% (active); in [11] (at 0.00488 µM, OCI-P5x cells, without rucaparib), 98.5% (active). The viability is 112% (inactive) in [11] (at 0.0195 µM, OCI-C5x cells, with rucaparib 10 µM, 100% = cells with rucaparib alone); 119% (inactive) in assay [11] (at 0.0195 µM, OCI-C5x cells, without rucaparib); 102% (inactive) in assay [11] (at 0.0195 µM, OCI-P5x cells, with rucaparib 20 µM, 100% = cells with rucaparib alone); 103% (inactive) in assay [11] (at 0.0195 µM, OCI-P5x cells, without rucaparib); 122% (inactive) in [11] (at 0.0781 µM, OCI-C5x cells, with rucaparib 10 µM, 100% = cells with rucaparib alone); 132% (inactive) in [11] (at 0.0781 µM, OCI-C5x cells, without rucaparib). Besides, the viability in [11] (at 0.0781 µM, OCI-P5x cells, with rucaparib 20 µM, 100% = cells with rucaparib alone) was 93.1% (active); in assay [11] (at 0.0781 µM, OCI-P5x cells, without rucaparib), 100% (inactive); in assay [11] (at 0.313 µM, OCI-C5x cells, with rucaparib 10 µM, 100% = cells with rucaparib alone), 174% (inactive); in assay [11] (at 0.313 µM, OCI-C5x cells, without rucaparib) it was 152% (inactive); in [11] (at 0.313 µM, OCI-P5x cells, with rucaparib 20 µM, 100% = cells with rucaparib alone), 103% (inactive); in assay [11] (at 0.313 µM, OCI-P5x cells, without rucaparib), 103% (inactive). Moreover, the viability in assay [11] (at 1.25 µM, OCI-C5x cells, with rucaparib 10 µM, 100% = cells with rucaparib alone) was 178% (inactive); in assay [11] (at 1.25 µM, OCI-C5x cells, without rucaparib) it was 174% (inactive); in [11] (at 1.25 µM, OCI-P5x cells, with rucaparib 20 µM, 100% = cells with rucaparib alone), 97.9% (active); in [11] (at 1.25 µM, OCI-P5x cells, without rucaparib), 88.3% (active); in assay [11] (at 5 µM, OCI-C5x cells, with rucaparib 10 µM, 100% = cells with rucaparib alone), 176% (inactive); in [11] (at 5 µM, OCI-C5x cells, without rucaparib), 196% (inactive). Further, the viability in assay [11] (at 5 µM, OCI-P5x cells, with rucaparib 20 µM, 100% = cells with rucaparib alone) is 92.9% (active); in [11] (at 5 µM, OCI-P5x cells, without rucaparib), 90.5% (active).
For `CN(C)CCNC(=O)NC[C@H]1CC[C@@H]2[C@H](O1)c1cc(C(F)(F)F)ccc1N[C@H]2c1ccccc1`, in [1], the half-maximal activity concentration (AC50) is 0.186 µM (active).
Turning to `CCc1cc(/C(C)=N/OCc2ccc(C3CCCCC3)c(C(F)(F)F)c2)ccc1CN1CC(C(=O)O)C1`, the AC50 in assay [1] was 18.6 µM (active). Further, in assay [7], the outcome was inactive.
For the molecule `NC(=O)c1cnc2[nH]ccc2c1NC1C2CC3C[C@H]1CC(O)(C3)C2` (some centres undefined), the AC50 in assay [1] was 9.34 µM (active).
